Test results: ChEMBL document CHEMBL3988442, “University of Dundee, Small-Polar-MMV Screening Library” (2021)
About 13,000 (27%) of roughly 48,000 compounds showed an effect of 50% or more. Some of the results follow.

What follows are compounds tested on Wolbachia pipientis (assay: Anti-Wolbachia Cell-Based Screen). Details: 5 µM.
Type: functional
Parameters: scale not given: in the data most compounds retested in dose-response had high values

Row | SMILES | Percent Effect
1 | O=C(O)C(F)(F)F.O=C([C@@H]1C[C@@H]2CCN(Cc3ccoc3)C[C@H]2O1)N1CCCC1 | 103.1%
2 | CCN(CC)Cc1nnc2sc(-c3cc(C(C)C)[nH]n3)nn12 | 118.1%
3 | Cc1ccc(CN2C[C@@H]3COC[C@H](NS(C)(=O)=O)[C@@H]3C2)s1.O=C(O)C(F)(F)F | 111.5%
4 | CN(C)c1ncccc1CNS(=O)(=O)c1c(F)cccc1F | 108%
5 | O=C(C1=CCCCC1)N1CCC2(CC1)COC(COc1ccccn1)C2.O=C(O)C(F)(F)F (stereo unspecified) | -10.4%
6 | Fc1ccc(CN2CCCC3(COCCN(Cc4c[nH]nn4)C3)C2)cc1.O=C(O)C(F)(F)F.O=C(O)C(F)(F)F (stereo unspecified) | -5.043%
7 | COc1ccccc1OC1CCN(C(=O)CCCN2CCOCC2)CC1 | 10.26%
8 | O=C(NC(CN1CCCC1)c1ccccc1)c1c(O)cc(F)cc1F (stereo unspecified) | -3.42%
9 | FC(F)(F)c1nc(NC2CCCC2)c2ccccc2n1 | 1.763%
10 | Cc1cc(CN2CCN(CC3CC3)[C@@H]3CS(=O)(=O)C[C@@H]32)ccc1F | 0.5835%
11 | Cc1cccc(CN2CCN(C(=O)c3cc(C4CC4)[nH]n3)CC2)c1 | 106.2%
12 | CCn1c(C)nnc1CN(C)C1CCN(Cc2ccccn2)C1 (stereo unspecified) | 15.92%
13 | CCC(CNC(=O)Cn1ccnc1)Oc1cccc(F)c1 (stereo unspecified) | 0.7752%
14 | COC(CNC(=O)c1cn(C)nn1)c1ccccc1C (stereo unspecified) | -14.48%
15 | CC(C)C(=O)NC1COC2(CCN(C(=O)c3ccc[nH]3)CC2)C1 (stereo unspecified) | 3.438%
16 | O=C(Cn1nc(-c2ccc(F)cc2)oc1=O)NCC1CCCO1 (stereo unspecified) | -3.643%
17 | CC1CCN(S(=O)(=O)NCc2ccccc2Cn2cncn2)CC1 | 5.954%
18 | O=C(NCCCOC1CCOC1)NC(C1CC1)C1CC1 (stereo unspecified) | -5.056%
19 | COc1ccc(F)cc1C(C)NC(=O)Nc1nncs1 (stereo unspecified) | 5.791%
20 | CCn1c(C)nnc1SCCNc1nc(C)ncc1S(C)(=O)=O | -10.91%
21 | Cc1cc(-c2ccnn2C)nc(C2CCCN(S(C)(=O)=O)C2)n1 (stereo unspecified) | 122.2%
22 | CO[C@H]1CN(C)S(=O)(=O)[C@@]12CCN(Cc1ccccc1)C2 | 109.7%
23 | CCc1cnc(C)nc1NCCN1CCCCCC1 | -2.933%
24 | Cc1c(CN2CCCC2c2cncc(CN3CCCC3)n2)cnn1C (stereo unspecified) | 74.36%
25 | CC1CCN(C(=O)C2CCN(S(C)(=O)=O)CC2)c2ccccc21 (stereo unspecified) | 3.869%
26 | CNC(=O)C(C)(C)N1CCC[C@H]1C(=O)NC1CCCC1 | 1.106%

Row | SMILES | Percent Effect
27 | CC1CCN(CCNC(=O)C2CCN(S(N)(=O)=O)CC2)CC1 | -8.736%
28 | CCOc1ccc2nc(NC(=O)c3c(C(=O)O)cnn3C)sc2c1 | -2.899%
29 | NC(=O)c1ccc(OCCCN2CCC3(CC2)OCCCC3O)cc1 (stereo unspecified) | 101.3%
30 | Cn1nc(C2CC2)c2c1NC(=O)CC2c1ccc(CN2CCCCC2)s1 (stereo unspecified) | -3.758%
31 | C[C@H]1C[C@@H]2CCN(C(=O)c3ccncn3)C[C@H]2O1 | 15.39%
32 | O=C(CS(=O)(=O)Cc1ccc(F)cc1)NCc1ccccc1F | -12.49%
33 | Cn1cc(S(=O)(=O)N2CCCC2CC(=O)c2cccs2)cn1 (stereo unspecified) | -23.33%
34 | CC(C)NC(=O)CN(C)CC(=O)/N=c1/cc[nH]n1C(C)C1CC1 (stereo unspecified) | -11.27%
35 | CCc1nsc(N2CCn3c(nnc3-c3ccccc3)C2)n1 | -13.36%
36 | CN1CCOC(C)(C(=O)Nc2nc(C(C)(C)C)cs2)C1 (stereo unspecified) | 82.99%
37 | CCOCc1ncn2c1CN(C(=O)Nc1cccc(C)c1)CC2 | -4.198%
38 | CN(Cc1ccc([S+](C)[O-])cc1)c1ccc(Br)cn1 (stereo unspecified) | -27.32%
39 | COCCC(=O)N1CCN(CCN(C)C)c2ncccc2C1 | 4.239%
40 | O=C(C[C@@H]1COC[C@H]2CN(Cc3ccncc3)C[C@@H]12)N1CCOCC1.O=C(O)C(F)(F)F.O=C(O)C(F)(F)F | 3.799%
41 | O=C(O)c1ccnc(-c2ccnc(N3CCC4(CCO4)CC3)n2)c1 | -4.14%
42 | Cn1cc(CN2C[C@@H]3COC[C@]3(C(=O)NCCc3ccccc3)C2)cn1.O=C(O)C(F)(F)F | 92.46%
43 | CC(C)COC(C)C(=O)NCCNS(C)(=O)=O (stereo unspecified) | 116.1%
44 | N#CCCN(C(=O)CN1CCCC1c1ccccc1Cl)c1ccccc1 (stereo unspecified) | -18.96%
45 | Cc1csc(C2CCCCN2C(=O)c2cc(C3CC3)[nH]n2)n1 (stereo unspecified) | 105.1%
46 | CCN(Cc1ccoc1)C(=O)NC1CCN(CC2CC2)C1 (stereo unspecified) | -6.123%
47 | O=C1CCCN1CCCC(=O)N1CCCCC1c1ccc(F)cc1 (stereo unspecified) | -8.614%
48 | CN(C)C(=O)[C@@H]1CCO[C@@H]2CCN(c3ncccn3)C[C@@H]21.O=C(O)C(F)(F)F | 0.2661%
49 | O=C(NCCn1cccn1)C1CCC(=O)N(CC2CCCCC2)C1 (stereo unspecified) | 7.611%
50 | COc1ccc(CCNC(=O)NC2CC(=O)N(c3ccccc3)C2)cc1 (stereo unspecified) | 13.52%
51 | Cc1nc2c(c(C)c1CC(=O)NCc1ccccc1F)c(=O)[nH]n2C | 107.2%
52 | Cc1cnn(CC2CCCN2C(=O)c2csc(C3CC3)n2)c1 (stereo unspecified) | 86.35%

Row | SMILES | Percent Effect
53 | Cn1cnnc1S(=O)(=O)C1CCN(S(=O)(=O)c2c(Cl)cccc2Cl)CC1 | -14.3%
54 | c1cc(C2CN(C3CCCC3)C2)n[nH]1 | 154.3%
55 | COC(=O)c1cc2c(OC)c(OC)c(OC)cc2[nH]1 | 120.2%
56 | CCC(NC(=O)c1ccc(COC)o1)c1nc(C(F)(F)F)cs1 (stereo unspecified) | -11.95%
57 | O=C(c1cc(C2CC2)nc2onc(-c3ccccc3)c12)N1CC(O)C1 | 1.744%
58 | O=C(NCc1ccccc1)c1nnc2ccc(N3CCOCC3)cc2n1 | 4.321%
59 | CCOC(C)C(=O)NCc1ccc(N(C)C)cc1 (stereo unspecified) | 106.9%
60 | CCC(CC)c1nnc(NC(=O)N2CCC(C(N)=O)CC2)s1 | -0.6648%
61 | O=c1[nH]c(=O)n(CC(O)c2ccccc2Cl)cc1Cl (stereo unspecified) | -2.887%
62 | CCCn1cc(Cl)c(C(=O)N2C[C@H]3C[C@H](OC)C[C@H]3C2)n1 | 128.4%
63 | Cc1ccc(C(=O)Nc2cnn(CC(=O)NC3CCCC3)c2)c(=O)[nH]1 | -2.747%
64 | CCCc1cc(N2CCC(NCC3(O)CCN(C)CC3)CC2)nc(C)n1 | -6.496%
65 | COc1cccc(S(=O)(=O)CCNC(C)Cn2cccn2)c1 (stereo unspecified) | -1.101%
66 | CCCS(=O)(=O)Nc1ccc2c(c1)OCC(C)(C)C(=O)N2C | -9.167%
67 | COc1cccc(CNC(=O)CCNS(=O)(=O)c2ccc(C)cc2)c1 | 91.68%
68 | O=C(O)C(F)(F)F.O=C1NC2(CCN(C(=O)c3ccccc3)CC2)CC1c1cccnc1 (stereo unspecified) | -9.682%
69 | CC(CNC(=O)NCc1ccco1)CC1(C)OCCO1 (stereo unspecified) | 3.835%
70 | O=C(NCCN1CCOCC1)N1CCN(c2ccccc2)CC1 | -9.765%
71 | COCCN(c1ccncc1)S(=O)(=O)c1cc(C)c(F)cc1F | -2.029%
72 | CN(C)CCNC(=O)Cc1cccc(I)c1 | 13.6%
73 | COCCc1ncc(CN2CCC3(CCCN(CC4CC4)C3)C2)cn1 (stereo unspecified) | 106.1%
74 | COc1cccc(CC(=O)N2CC[C@@H]3NC(=O)CC[C@@H]32)c1 | -6.606%
75 | CCS(=O)(=O)N1CCc2ccc(NC(=O)NCc3ccccc3)cc21 | 168.3%
76 | CC(C)c1ccc(S(=O)(=O)N2CCCC3(CCCN3S(C)(=O)=O)C2)cc1 (stereo unspecified) | 108.3%
77 | COCC1CCN(S(=O)(=O)N2C[C@H](c3ccccc3)[C@@H](N)C2)CC1 | -1.102%
78 | Cc1ccccc1COCCOCn1c(C)cc(=O)[nH]c1=O | 116.8%

Row | SMILES | Percent Effect
79 | N#Cc1ccnc(N2CCN(CC(O)c3ccc(F)cc3)CC2)c1 (stereo unspecified) | -11.77%
80 | Cc1nccn1CCN(C)c1cc(C(C)C)nc2ccnn12 | -21.61%
81 | O=C(CN1C(=O)CCNC1=O)N1CCOC(c2ccc(F)cc2)C1 (stereo unspecified) | 13.31%
82 | CNc1cc2c(nn1)CCN(C(=O)c1ccc3c(c1)CCC3)C2 | 114.4%
83 | Cn1ncc(NCc2cc(F)cc(F)c2)c(Cl)c1=O | -8.673%
84 | Cc1cc(=O)[nH]c(NCCNC(=O)C(c2ccc(F)cc2)N(C)C)n1 (stereo unspecified) | 1.725%
85 | CCN(CC)C(=O)[C@@H]1C[C@H](n2cc(-c3cccc(OC)c3)nn2)CN1 | -3.277%
86 | CCc1ncc2c(n1)CN(C(=O)CC(C)NC(C)=O)C2 (stereo unspecified) | -5.882%
87 | O=C(NCc1ccnc(-n2cccn2)c1)C1CC(=O)N(CC2CC2)C1 (stereo unspecified) | 153.4%
88 | CS(=O)(=O)N1C[C@@H]2CCN(C(=O)c3ccco3)[C@@H]2C1 | -6.962%
89 | COCCCNC(=O)Nc1cc(-c2ccccc2C)nn1CCO | -5.534%
90 | O=C(N[C@@H]1CN(c2ncc(F)cn2)[C@@H]2COC[C@@H]21)c1cscn1 | -1.705%
91 | CCNC(=O)CCS(=O)(=O)Cc1ccn(-c2cccc(F)c2)n1 | -7.781%
92 | O=C(NCCc1ccn(-c2ccccc2)n1)N1CCC1 | 5.708%
93 | NC(=O)NC(CC(=O)N1CCc2sccc2C1)c1ccccc1F (stereo unspecified) | 105.1%
94 | Cc1cc(C)cc(C(=O)NCc2ncnn2C)c1 | -13.46%
95 | CNc1cncc(C2CCCN2C(=O)CCn2ccnc2)n1 (stereo unspecified) | 78.35%
96 | Cc1cccc(C)c1OCCNC(=O)C[S+]([O-])C1CCCC1 (stereo unspecified) | 0.9364%
97 | O=C(O)C(=O)O.c1cnc(-c2noc(C3CN(Cc4ccc5c(c4)CCO5)C3)n2)cn1 | 6.909%
98 | Cc1cc(CC(=O)NC2CCCN(c3ccccc3F)C2=O)n[nH]1 (stereo unspecified) | 95.19%
99 | CNC(=O)C1Cc2ccccc2CN1CCCc1ccccc1 (stereo unspecified) | -8.054%
100 | CNCc1cn(C2CCN(C(=O)NCc3ccco3)CC2)nn1 | 17.43%
101 | Cc1ccc(N2CCCC(NCc3ccsc3)C2)nn1 (stereo unspecified) | -6.53%
